Compound activity deposited in PubChem BioAssay by several laboratories.
This is a sample that favours compounds with a hit; in the whole collection about 2.4% have one here.
eIF4H FP inh = human eIF4H binding inhibitors, primary screen, translation initiation inhibitor project, biochemical, uHTS, fluorescence polarization; eIF4H fluorescence polarization binding assay; inhibition, % at 35 µM; 290,000 tested, 0.94% active; Eukaryotic translation initiation factor 4H (Homo sapiens), Q15056;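 further: calls also rest on retests at 20 µM and on dose response follow-up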
PABP polyA inh = PABP poly(A) RNA binding inhibitors, primary screen, biochemical, fluorescence polarization, uHTS; Polyadenylate-binding protein 1 (Homo sapiens), P11940; 290,000 tested, 1% active; inhibition, % at 35 µM;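 further: calls also rest on retests at 20 µM and on dose response follow-up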
MLLE-PAM2 inh = inhibitors of PABP1 MLLE–PAM2 peptide binding, primary screen, biochemical, fluorescence polarization, FITC-PAM2, GST-MLLE; Polyadenylate-binding protein 1 (Homo sapiens), P11940; 360,000 tested, 0.36% active; inhibition, % at 20 µM; in the data active means inhibition above about 35%, passing the limit was not always enough
PERK inh = block of dimerizer-induced PERK translation repression, primary screen, PERK inhibitor project, CHO PERK-DD cells, SEAP luminescence, HTS. inhibition, % at 5.6 µM. 220,000 tested, 0.17% active. AID 1416, 2008. Eukaryotic translation initiation factor 2-alpha kinase 3 (Homo sapiens), Q9NZJ5. CHO PERK-DD fusion, SEAP luminescence translation reporter;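 active means inhibition above the mean inhibition of all tested compounds plus 3 SD, set separately per screening campaign, cut at about 2.9% in these data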;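 further: PERK kinase domain activated by AP20187 dimerizer at 100 nM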
eIF4E 4G PPI = eIF4E–eIF4G protein interaction inhibitors, primary screen, biochemical, uHTS, TR-FRET, eIF4GI fragment. Eukaryotic translation initiation factor 4E (Mus musculus) + Eukaryotic translation …. TR-FRET eIF4E-eIF4GI(517-606) binding, 2 h. inhibition, % at 21.7 µM. 220,000 tested, 0.37% active. AID 782, 2007;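 active means inhibition above about 30%, limit read from the data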
PfM18AAP inh = PfM18AAP inhibitors, malaria aminopeptidase, primary screen, biochemical, QFRET, recombinant enzyme. H-Glu-NHMec fluorogenic cleavage. 290,000 tested, 1.2% active. AID 1822, 2009. M18 aspartyl aminopeptidase (Plasmodium falciparum 3D7). inhibition, % at 7.35 µM;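 active means inhibition above the campaign mean inhibition over all tested compounds plus 3 SD, cut at about 28% in these data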
A number is an active result; i = inactive; ? = inconclusive; nt = no result shown; + = active, no number; [ ] = remark or other dose. Unless noted, how the calls were made is not given here.

SMILES	eIF4H FP inh	PABP polyA inh	MLLE-PAM2 inh	PERK inh	eIF4E 4G PPI	PfM18AAP inh
C=CCn1c(=O)c2ccccc2n2c(=S)[nH]nc12	i	i	i	nt	nt	i
Cc1ccccc1-n1c(SCC(=O)Nc2ccccc2)nc2nc3c(cc2c1=O)CCCC3	+	i	i	i	i	i
O=[N+]([O-])c1ccc(-c2cn3nc(-c4ccccc4)c(-c4ccccc4)nc3n2)cc1	i	i	i	i	i	30
Cc1ccc(-n2c(-c3cccc(C)c3)n[nH]c2=S)cc1	i	i	i	i	i	i
Cn1cc(Cl)c(C(=O)Nc2nc3ccc([N+](=O)[O-])cc3s2)n1	i	i	i	i	i	30.3
COC(=O)c1c(NC(=S)Nc2cc(OC)c(Cl)cc2OC)sc2c1CCCCC2	i	i	47	i	i	i
COc1ccc(OC)c(-c2csc(NC(=O)Cc3ccc(F)cc3)n2)c1	i	i	i	nt	nt	i
Cc1ccc(C)c(S(=O)(=O)C(C#N)c2nc3ccccc3nc2N2CC(C)OC(C)C2)c1 (centres undefined)	77.8	114.5	i	i	i	i
COc1ccc2c(c1)c1nc3ccccc3nc1n2CC(=O)OC(C)C	i	121.0	i	i	i	i
Cc1ccc2c(Cl)c(C(=O)NC3CC3)sc2c1	i	i	i	nt	nt	i
CCC1=NN2C(=N)/C(=C/c3ccc(OS(=O)(=O)c4ccccc4)c(OC)c3)C(=O)N=C2S1	i	i	i	nt	nt	i
CSc1ccc(/C=C/c2cc(=O)c3ccccc3[nH]2)cc1	131	i	i	i	i	i
N[C@@H](Cc1ccccc1)C(=O)N1CCC(C(=O)NCC(=O)NCC(=O)O)CC1	i	i	i	nt	nt	i
O=C(CN1CCCCC1)NCC(=O)Nc1ccc(F)c(F)c1F	nt	nt	i	nt	nt	nt
Cc1ccc(N2NC(=O)/C(=C/c3ccc(-c4ccc(Cl)c(C(=O)O)c4)o3)C2=O)cc1	i	i	i	i	i	i
Cc1cccc(CN2CCN([C@@H]3CS(=O)(=O)N[C@H]3COCc3ccccc3)CC2)c1	nt	nt	i	nt	nt	nt
COc1nccnc1NS(=O)(=O)c1ccc(NC(=S)NC(=O)c2ccc(F)cc2)cc1	i	i	48.8	i	i	i
CC1(C)S[C@@H]2[C@H](NC(=O)[C@H](N)c3ccccc3)C(=O)N2[C@H]1C(=O)O	i	13	i	i	i	i
COc1ccc(-c2ccn(-c3cccc(F)n3)n2)cc1	?	i	i	i	i	31.7
COc1ccc(C(=O)NC(=S)NC2CCSC2=O)cc1 (centres undefined)	i	i	38	i	i	i
O=C(O)c1cccc(-n2cccc2/C=C2/NC(=O)N(Cc3ccccc3F)C2=O)c1	94	30	i	i	i	i
CCC1(C)CC(c2nc(-c3ccc(OC)cc3)cs2)CCS1 (centres undefined)	i	i	i	i	i	i
Cc1cc(NS(=O)(=O)c2ccc(NC(=O)COc3ccc(C#N)cc3)cc2)nc(C)n1	nt	nt	i	nt	nt	nt
CCC1=NN2C(=N)/C(=C/c3c(C)nn(-c4ccccc4)c3Cl)C(=O)N=C2S1	74.4	11.2	i	i	i	i
CCOc1ccc2nc(SCC(=O)c3ccc(Cl)s3)sc2c1	55	50	i	i	i	i
SMILES	eIF4H FP inh	PABP polyA inh	MLLE-PAM2 inh	PERK inh	eIF4E 4G PPI	PfM18AAP inh
CCOc1cc(/C=C2\C(=O)N(c3nc(-c4ccc(Br)cc4)cs3)N=C2c2ccccc2)ccc1O	84	i	i	i	i	i
O=C(Nc1ccc2c(c1)OCCO2)C(c1ccnc2ccccc12)N1CCN(C/C=C/c2ccccc2)CC1 (centres undefined)	nt	nt	i	nt	nt	nt
CC/C(=N\NC(=O)c1nnn(-c2nonc2N)c1-c1cccs1)c1ccccc1	i	i	i	nt	nt	i
CC(=O)Nc1nonc1-c1ccccc1	i	i	i	3.2	i	i
CCN(CC)C(=O)c1nc[nH]c1C(=O)N1CCc2ccccc2C1	nt	nt	i	nt	nt	nt
COC(=O)c1ccccc1NC(=O)Cc1nc(-c2ccccc2)sc1-c1ccc(C)cc1	+	70	i	i	i	i
